Results filed as inconclusive are left out. Activity calls are given as the source filed them. Unless noted, the call rests on the fitted dose curve; in most records, active means well fitted curve in the direction sought with a large enough effect; inconclusive means small, poorly fitted or top-dose-only effect, or another doubt; inactive means no such curve, though single readings can be large; an effect the other way counts as inactive or inconclusive.
Columns and labels:
[1] = molecular target: T1, Hexokinase-4 (Homo sapiens) + Glucokinase regulatory protein (Homo sapiens) (UniProt P35557+Q14397); test: qHTS assay for inhibitors of recombinant human GCK-GKRP interaction: Diaphorase-coupled assay (AID 743205)
T1 sequence (P35557 whole entry, looked up): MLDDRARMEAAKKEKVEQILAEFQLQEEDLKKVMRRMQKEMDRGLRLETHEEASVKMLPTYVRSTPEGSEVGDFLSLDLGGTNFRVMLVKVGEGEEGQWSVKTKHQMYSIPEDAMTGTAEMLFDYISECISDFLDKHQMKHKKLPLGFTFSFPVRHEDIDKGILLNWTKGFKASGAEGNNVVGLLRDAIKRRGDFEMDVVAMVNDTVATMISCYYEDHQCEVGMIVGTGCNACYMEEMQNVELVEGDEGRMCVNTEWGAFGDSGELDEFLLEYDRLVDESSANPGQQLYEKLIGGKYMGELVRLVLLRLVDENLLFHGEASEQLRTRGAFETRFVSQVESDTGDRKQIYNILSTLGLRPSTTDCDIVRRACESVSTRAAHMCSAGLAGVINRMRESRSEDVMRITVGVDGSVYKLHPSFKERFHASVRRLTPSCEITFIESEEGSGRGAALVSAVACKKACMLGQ
T1 sequence (Q14397 whole entry, looked up): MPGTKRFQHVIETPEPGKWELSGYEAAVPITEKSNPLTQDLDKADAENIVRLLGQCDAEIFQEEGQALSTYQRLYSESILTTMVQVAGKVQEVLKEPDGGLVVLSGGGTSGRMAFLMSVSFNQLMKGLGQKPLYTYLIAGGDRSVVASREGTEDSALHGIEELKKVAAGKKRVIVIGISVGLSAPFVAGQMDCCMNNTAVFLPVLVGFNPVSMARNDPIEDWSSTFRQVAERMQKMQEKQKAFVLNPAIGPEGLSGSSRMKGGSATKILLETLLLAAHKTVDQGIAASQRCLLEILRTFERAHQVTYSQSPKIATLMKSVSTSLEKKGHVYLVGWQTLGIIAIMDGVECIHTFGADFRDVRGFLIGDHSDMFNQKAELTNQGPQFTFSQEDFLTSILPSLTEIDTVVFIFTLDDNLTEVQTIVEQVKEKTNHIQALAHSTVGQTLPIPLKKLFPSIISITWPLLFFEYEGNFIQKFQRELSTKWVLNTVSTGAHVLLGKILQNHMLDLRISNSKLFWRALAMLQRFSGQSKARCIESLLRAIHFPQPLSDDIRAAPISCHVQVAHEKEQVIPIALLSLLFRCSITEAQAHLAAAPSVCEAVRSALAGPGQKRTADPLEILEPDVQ
Method in brief: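 GST-GCK (10 nM) with FLAG-GKRP (10 nM), 5 mM glucose and 0.4 mM ATP in pH 7.6 Hepes; compounds preincubated 20 min with substrate. G6PDH/diaphorase coupling converts resazurin to resorufin, read kinetically (ex 525/em 590 nm) for 30 min.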

[2] = molecular target: T1, Hexokinase-4 (Homo sapiens) + Glucokinase regulatory protein (Homo sapiens); test: qHTS assay for inhibitors of recombinant human GCK-GKRP interaction: ADP-Glo assay (AID 743206);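 further: plate controls were DMSO plus enzyme for no effect and no enzyme for full effect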
Method in brief: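 GST-GCK and FLAG-GKRP (15 nM each in the dispensed mix, with 2 uM S6P) react with 0.4 mM ATP and 5 mM glucose (final) in Hepes pH 7.6 for 60 min at room temperature. ADP is measured by ADP-Glo luminescence.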

[3] = molecular target: T1, Hexokinase-4 (Homo sapiens) + Glucokinase regulatory protein (Homo sapiens); test: qHTS assay for inhibitors of recombinant human GCK-GKRP interaction: HTRF assay (AID 743207);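 further: 0% = DMSO with GCK present and -100% = DMSO wells lacking GCK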
Method in brief: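 GST-GCK and FLAG-GKRP (5 nM each) were combined with 2 uM S6P in pH 7.1 Hepes/MgCl2/KCl/DTT buffer, then compound and anti-FLAG XL665/anti-GST K antibodies were added. After 60 min at room temperature, HTRF 665/615 nm emission was read.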

[4] = qHTS Assay for Identifying Gametocytocidal Compounds (AID 743244); further: potency means the concentration at half of the fitted maximal effect;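 on max response: on the % scale 0 is the no-effect control and ±100 the full control effect; actives lower the fluorescent signal which means gametocytes are killed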; conditions: P. falciparum 3D7 stage III-V gametocytes, alamarBlue, 72 h; max response: stronger effect = lower value
Method in brief: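 Fluorescence at Ex 525/Em 598 nm, recorded 24 h after alamarBlue addition, reports residual metabolic activity of 3D7 gametocytes (stages III–V) following 72 h compound exposure at 37 °C, 5% CO2.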

[5] = qHTS assay for cell viability of HEK293 cells (AID 743288); conditions: ATP luminescence (CellTiter-Glo), 18 h; max response: stronger effect = lower value; further: nearly all actives have a fitted effect of over 50% in size; further: potency means the concentration at half of the fitted maximal effect; on max response: on the % scale 0 is the no-effect control and ±100 the full control effect
Method in brief: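 Parental HEK293 cells were seeded at 2,000 cells/well, rested at least 5 h at 37 C, then exposed to compounds in DMSO for 18 h at 37 C. Viability was read as ATP-dependent luciferase luminescence after 30 min at room temperature.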

[6] = qHTS assay for cell viability of the p53RE-bla HCT-116 cell line (AID 743292); further: nearly all actives have a fitted effect of over 55% in size; further: potency means the concentration at half of the fitted maximal effect
Method in brief: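 Readout: CellTiter-Glo luminescence after 30 min RT. Treatment: compounds in DMSO, 16 h, 37 C. Cells: CellSensor p53RE-bla HCT-116, 4,000/well, preincubated 5 h.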

[7] = qHTS profiling for inhibitors of Plasmodium falciparum (3D7) proliferation (AID 743322);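 further: infected erythrocytes exposed to compound for 72 h before lysis; 100% = DMSO vehicle wells and 0% = 0.29 µM artemisinin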; conditions: P. falciparum 3D7 proliferation; at 28.7 µM (top of the series)
Method in brief: (§1)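 Erythrocytes infected with P. falciparum (0.3% parasitemia, 2.5% hematocrit) incubated with compounds 72 h at 37 C, 5% CO2. Lysis with saponin/Triton buffer containing SYBR Green I, overnight at room temperature in the dark; DNA fluorescence (485/535 nm) normalised to 0.29 uM artemisinin and DMSO.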

[8] = qHTS profiling for inhibitors of Plasmodium falciparum (DD2) proliferation (AID 743323; call rule not given here); conditions: lower = more inhibition; at 28.7 µM (top of the series)
Method in brief: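 1536-well qHTS; infected RBCs 0.3% parasitemia/2.5% Hct final; cpd 72 h 37 C 5% CO2; lysis buffer + SYBR Green I, o/n RT dark; FI 485/535; norm. to 0.29 uM artemisinin and DMSO, plate-stack corrected.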

[9] = qHTS profiling for inhibitors of Plasmodium falciparum (HB3) proliferation (AID 743324); conditions: Plasmodium falciparum HB3 blood-stage proliferation; at 28.7 µM (top of the series);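 further: 100% = DMSO vehicle wells and 0% = artemisinin-treated control wells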
Method in brief: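 P. falciparum HB3 grown in erythrocytes (0.3% parasitemia, 2.5% hematocrit final) with compound for 72 h at 37 C, 5% CO2. Parasite DNA detected by SYBR Green after saponin/triton lysis overnight; normalized to 0.29 uM artemisinin and DMSO.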

[10] = qHTS profiling of the MIPE4 collection as inhibitors of Plasmodium falciparum (3D7) proliferation (AID 743344; call rule not given here;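 further: scaled between DMSO vehicle wells and 0.29 µM artemisinin as full inhibition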); conditions: P. falciparum 3D7 in erythrocytes, SYBR Green DNA fluorescence, 72 h; at 28.5 µM (top of the series)
Method in brief: as §1

c1ccc2c(c1)CCC[C@H]2Nc1nc2ccccc2[nH]1
inactive: Potency [1] | Potency [2] | Potency [3] | max response [4] 12.6%

Nc1nc2c(nc(Br)n2C2OC3COP(=O)(O)O[C@@H]3C2O)c(=O)[nH]1 (stereo not given in full)
inactive: Potency [1] | Potency [2] | max response [4] 9.58%

C/C(=C\c1ccc(C(=O)O)cc1)c1ccc2c(c1)C(C)(C)CCC2(C)C
inactive: Potency [1] | Potency [2] | Potency [3] | max response [4] 19.4% | max response [5] -16.6%
active: Potency [6] 39.8 µM

COC1(C2=NCCN2)COc2ccccc2O1 (stereo not given)
inactive: Potency [1] | Potency [2] | max response [4] 25.5%

CC[C@@H]1Cc2cc(O)ccc2C2=C1c1ccc(O)cc1C[C@H]2CC
inactive: Potency [1] | Potency [2] | Potency [3]
active: Potency [4] 3.55 µM | Potency [5] 50.1 µM | Potency [6] 70.8 µM

N[C@@H](Cc1ccc(O)c(I)c1)C(=O)O
inactive: Potency [1] | Potency [2] | Potency [3] | max response [4] 31.3%

CN(C)CCC(c1ccc(Br)cc1)c1ccccn1 (stereo not given)
inactive: Potency [1] | Potency [2] | max response [4] 11.9%

CC(C)Cn1c(=O)n(C)c(=O)c2[nH]cnc21
inactive: Potency [1] | Potency [2] | Potency [3] | max response [4] 4.24%

CCCc1c(-c2ccc(O)cc2)nn(-c2ccc(O)cc2)c1-c1ccc(O)cc1
inactive: Potency [1] | Potency [2] | Potency [3] | max response [4] 23.6% | max response [5] -10.3%
active: Potency [6] 70.8 µM

CCn1c(=O)[nH]c2cc(Cl)c(Cl)cc21
inactive: Potency [1] | Potency [2] | Potency [3] | max response [4] 24.6%

O=C(O)CCC/C=C\C[C@@H]1[C@@H](/C=C/[C@H](O)C2Cc3ccccc3C2)[C@@H](F)C[C@@H]1O
inactive: Potency [1] | Potency [2] | max response [4] -7.09%

COc1cc(/C=C(\C#N)C(=O)Nc2nnc(C(F)(F)F)s2)ccc1OCc1ccc(C(F)(F)F)cc1C(F)(F)F
inactive: Potency [1] | Potency [2] | Potency [3] | max response [4] 5.8%

OC[C@H]1NC[C@@H](O)[C@@H]1O
inactive: Potency [1] | Potency [2] | max response [4] 20.9%

Cc1cccc(C)c1OCC(N)C(C)C (stereo not given)
-0.502%: remaining parasite growth % (stronger effect = lower value) [7]
-0.0581%: activity, percent of control [8]
inactive: Potency [1] | Potency [2] | Potency [3]
active: Potency [4] 23.5 µM
-0.0097%: remaining proliferation (% of control), lower = more inhibition [9]

Cc1nc(N=Nc2cc(S(=O)(=O)O)c3cc([N+](=O)[O-])cc(S(=O)(=O)O)c3c2)c(COP(=O)(O)O)c(C=O)c1O
inactive: Potency [1] | Potency [2] | max response [4] -2.01%

CC(/C=C/c1cccc(Oc2ccc(F)cc2)c1)N(O)C(N)=O (stereo not given)
inactive: Potency [1] | Potency [2] | Potency [3] | max response [4] 13.8%

CC(N)(C(=O)O)c1ccc(C(=O)O)cc1 (stereo not given)
inactive: Potency [1] | Potency [2] | max response [4] 12%

O=C(O)[C@H]1NCCC[C@H]1C(=O)O
inactive: Potency [1] | Potency [2] | Potency [3] | max response [4] 8.68%

N#Cc1cc2nc(O)c(O)nc2cc1[N+](=O)[O-]
inactive: Potency [1] | Potency [2] | Potency [3] | max response [4] 15.6%

COc1ccc(CCN(C)CCc2ccc(OC)c(OC)c2)cc1OC
inactive: Potency [1] | Potency [2] | Potency [3] | max response [4] 12.4%

CCCCCCCCCCCCCCSCC(=O)O
inactive: Potency [1] | Potency [2] | Potency [3] | max response [4] 30.8% | max response [5] -15% | Potency [6]

NC(C(=O)N[C@@H]1C(=O)N2C(C(=O)O)=C(Cl)CS[C@H]12)c1ccccc1 (stereo not given in full)
inactive: Potency [1] | Potency [2] | Potency [3] | max response [4] 8.93%

O=[N+]([O-])c1cccc2cn[nH]c12
inactive: Potency [1] | Potency [2] | Potency [3] | max response [4] 8.31%

CC(N)(Cc1ccc(O)c(O)c1)C(=O)O (stereo not given)
inactive: Potency [1] | Potency [2] | Potency [3] | max response [4] 8.06%

O=C1C2C=CC=CC2=NC(=S)N1CCN1CCC(=C(c2ccc(F)cc2)c2ccc(F)cc2)CC1 (stereo not given)
inactive: Potency [1] | Potency [2] | Potency [3] | max response [4] 2.83%

COC(=O)[C@H](NC(=O)c1cc(-c2ccccc2)nc2ccccc12)c1ccccc1
inactive: Potency [1] | Potency [2] | Potency [3] | max response [4] 9.97%

CC1C(=O)N(C)C(=O)c2nc[nH]c21 (stereo not given)
inactive: Potency [1] | Potency [2] | Potency [3] | max response [4] 38.8%

CC(C)C[C@H](NC(=O)C1OC1C(=O)O)C(=O)NCCCCN=C(N)N (stereo not given in full)
inactive: Potency [1] | Potency [2] | max response [4] -4.29%

NC1CONC1=O (stereo not given)
94.2%: parasite growth, % of DMSO control [10]
inactive: Potency [1] | Potency [2] | Potency [3] | max response [4] 13.9%

NC1(C(=O)O)CC1
inactive: Potency [1] | Potency [2] | Potency [3] | max response [4] 4.84%

CC(=O)C(C)=O
inactive: Potency [1] | Potency [2] | Potency [3] | max response [4] 0.793% | max response [5] -4.3% | Potency [6]
